Measured values taken from PubChem BioAssay AID624161 (National Center for Advancing Translational Sciences (NCATS), 2012).
This is one part of the list. Inconclusive results are not listed. Calls of active or inactive are those of the source. Calls follow the shape of the dose curve; as a rule, active = well fitted inhibition curve with a large enough effect; inconclusive = small, poorly fitted or top-dose-only effect; inactive = no such curve, though single readings can be large or run the other way.

Biological target: Histone-lysine N-methyltransferase 2A (Homo sapiens) (UniProt Q03164)
Sequence (Q03164 whole entry, looked up, the tested form may be a part): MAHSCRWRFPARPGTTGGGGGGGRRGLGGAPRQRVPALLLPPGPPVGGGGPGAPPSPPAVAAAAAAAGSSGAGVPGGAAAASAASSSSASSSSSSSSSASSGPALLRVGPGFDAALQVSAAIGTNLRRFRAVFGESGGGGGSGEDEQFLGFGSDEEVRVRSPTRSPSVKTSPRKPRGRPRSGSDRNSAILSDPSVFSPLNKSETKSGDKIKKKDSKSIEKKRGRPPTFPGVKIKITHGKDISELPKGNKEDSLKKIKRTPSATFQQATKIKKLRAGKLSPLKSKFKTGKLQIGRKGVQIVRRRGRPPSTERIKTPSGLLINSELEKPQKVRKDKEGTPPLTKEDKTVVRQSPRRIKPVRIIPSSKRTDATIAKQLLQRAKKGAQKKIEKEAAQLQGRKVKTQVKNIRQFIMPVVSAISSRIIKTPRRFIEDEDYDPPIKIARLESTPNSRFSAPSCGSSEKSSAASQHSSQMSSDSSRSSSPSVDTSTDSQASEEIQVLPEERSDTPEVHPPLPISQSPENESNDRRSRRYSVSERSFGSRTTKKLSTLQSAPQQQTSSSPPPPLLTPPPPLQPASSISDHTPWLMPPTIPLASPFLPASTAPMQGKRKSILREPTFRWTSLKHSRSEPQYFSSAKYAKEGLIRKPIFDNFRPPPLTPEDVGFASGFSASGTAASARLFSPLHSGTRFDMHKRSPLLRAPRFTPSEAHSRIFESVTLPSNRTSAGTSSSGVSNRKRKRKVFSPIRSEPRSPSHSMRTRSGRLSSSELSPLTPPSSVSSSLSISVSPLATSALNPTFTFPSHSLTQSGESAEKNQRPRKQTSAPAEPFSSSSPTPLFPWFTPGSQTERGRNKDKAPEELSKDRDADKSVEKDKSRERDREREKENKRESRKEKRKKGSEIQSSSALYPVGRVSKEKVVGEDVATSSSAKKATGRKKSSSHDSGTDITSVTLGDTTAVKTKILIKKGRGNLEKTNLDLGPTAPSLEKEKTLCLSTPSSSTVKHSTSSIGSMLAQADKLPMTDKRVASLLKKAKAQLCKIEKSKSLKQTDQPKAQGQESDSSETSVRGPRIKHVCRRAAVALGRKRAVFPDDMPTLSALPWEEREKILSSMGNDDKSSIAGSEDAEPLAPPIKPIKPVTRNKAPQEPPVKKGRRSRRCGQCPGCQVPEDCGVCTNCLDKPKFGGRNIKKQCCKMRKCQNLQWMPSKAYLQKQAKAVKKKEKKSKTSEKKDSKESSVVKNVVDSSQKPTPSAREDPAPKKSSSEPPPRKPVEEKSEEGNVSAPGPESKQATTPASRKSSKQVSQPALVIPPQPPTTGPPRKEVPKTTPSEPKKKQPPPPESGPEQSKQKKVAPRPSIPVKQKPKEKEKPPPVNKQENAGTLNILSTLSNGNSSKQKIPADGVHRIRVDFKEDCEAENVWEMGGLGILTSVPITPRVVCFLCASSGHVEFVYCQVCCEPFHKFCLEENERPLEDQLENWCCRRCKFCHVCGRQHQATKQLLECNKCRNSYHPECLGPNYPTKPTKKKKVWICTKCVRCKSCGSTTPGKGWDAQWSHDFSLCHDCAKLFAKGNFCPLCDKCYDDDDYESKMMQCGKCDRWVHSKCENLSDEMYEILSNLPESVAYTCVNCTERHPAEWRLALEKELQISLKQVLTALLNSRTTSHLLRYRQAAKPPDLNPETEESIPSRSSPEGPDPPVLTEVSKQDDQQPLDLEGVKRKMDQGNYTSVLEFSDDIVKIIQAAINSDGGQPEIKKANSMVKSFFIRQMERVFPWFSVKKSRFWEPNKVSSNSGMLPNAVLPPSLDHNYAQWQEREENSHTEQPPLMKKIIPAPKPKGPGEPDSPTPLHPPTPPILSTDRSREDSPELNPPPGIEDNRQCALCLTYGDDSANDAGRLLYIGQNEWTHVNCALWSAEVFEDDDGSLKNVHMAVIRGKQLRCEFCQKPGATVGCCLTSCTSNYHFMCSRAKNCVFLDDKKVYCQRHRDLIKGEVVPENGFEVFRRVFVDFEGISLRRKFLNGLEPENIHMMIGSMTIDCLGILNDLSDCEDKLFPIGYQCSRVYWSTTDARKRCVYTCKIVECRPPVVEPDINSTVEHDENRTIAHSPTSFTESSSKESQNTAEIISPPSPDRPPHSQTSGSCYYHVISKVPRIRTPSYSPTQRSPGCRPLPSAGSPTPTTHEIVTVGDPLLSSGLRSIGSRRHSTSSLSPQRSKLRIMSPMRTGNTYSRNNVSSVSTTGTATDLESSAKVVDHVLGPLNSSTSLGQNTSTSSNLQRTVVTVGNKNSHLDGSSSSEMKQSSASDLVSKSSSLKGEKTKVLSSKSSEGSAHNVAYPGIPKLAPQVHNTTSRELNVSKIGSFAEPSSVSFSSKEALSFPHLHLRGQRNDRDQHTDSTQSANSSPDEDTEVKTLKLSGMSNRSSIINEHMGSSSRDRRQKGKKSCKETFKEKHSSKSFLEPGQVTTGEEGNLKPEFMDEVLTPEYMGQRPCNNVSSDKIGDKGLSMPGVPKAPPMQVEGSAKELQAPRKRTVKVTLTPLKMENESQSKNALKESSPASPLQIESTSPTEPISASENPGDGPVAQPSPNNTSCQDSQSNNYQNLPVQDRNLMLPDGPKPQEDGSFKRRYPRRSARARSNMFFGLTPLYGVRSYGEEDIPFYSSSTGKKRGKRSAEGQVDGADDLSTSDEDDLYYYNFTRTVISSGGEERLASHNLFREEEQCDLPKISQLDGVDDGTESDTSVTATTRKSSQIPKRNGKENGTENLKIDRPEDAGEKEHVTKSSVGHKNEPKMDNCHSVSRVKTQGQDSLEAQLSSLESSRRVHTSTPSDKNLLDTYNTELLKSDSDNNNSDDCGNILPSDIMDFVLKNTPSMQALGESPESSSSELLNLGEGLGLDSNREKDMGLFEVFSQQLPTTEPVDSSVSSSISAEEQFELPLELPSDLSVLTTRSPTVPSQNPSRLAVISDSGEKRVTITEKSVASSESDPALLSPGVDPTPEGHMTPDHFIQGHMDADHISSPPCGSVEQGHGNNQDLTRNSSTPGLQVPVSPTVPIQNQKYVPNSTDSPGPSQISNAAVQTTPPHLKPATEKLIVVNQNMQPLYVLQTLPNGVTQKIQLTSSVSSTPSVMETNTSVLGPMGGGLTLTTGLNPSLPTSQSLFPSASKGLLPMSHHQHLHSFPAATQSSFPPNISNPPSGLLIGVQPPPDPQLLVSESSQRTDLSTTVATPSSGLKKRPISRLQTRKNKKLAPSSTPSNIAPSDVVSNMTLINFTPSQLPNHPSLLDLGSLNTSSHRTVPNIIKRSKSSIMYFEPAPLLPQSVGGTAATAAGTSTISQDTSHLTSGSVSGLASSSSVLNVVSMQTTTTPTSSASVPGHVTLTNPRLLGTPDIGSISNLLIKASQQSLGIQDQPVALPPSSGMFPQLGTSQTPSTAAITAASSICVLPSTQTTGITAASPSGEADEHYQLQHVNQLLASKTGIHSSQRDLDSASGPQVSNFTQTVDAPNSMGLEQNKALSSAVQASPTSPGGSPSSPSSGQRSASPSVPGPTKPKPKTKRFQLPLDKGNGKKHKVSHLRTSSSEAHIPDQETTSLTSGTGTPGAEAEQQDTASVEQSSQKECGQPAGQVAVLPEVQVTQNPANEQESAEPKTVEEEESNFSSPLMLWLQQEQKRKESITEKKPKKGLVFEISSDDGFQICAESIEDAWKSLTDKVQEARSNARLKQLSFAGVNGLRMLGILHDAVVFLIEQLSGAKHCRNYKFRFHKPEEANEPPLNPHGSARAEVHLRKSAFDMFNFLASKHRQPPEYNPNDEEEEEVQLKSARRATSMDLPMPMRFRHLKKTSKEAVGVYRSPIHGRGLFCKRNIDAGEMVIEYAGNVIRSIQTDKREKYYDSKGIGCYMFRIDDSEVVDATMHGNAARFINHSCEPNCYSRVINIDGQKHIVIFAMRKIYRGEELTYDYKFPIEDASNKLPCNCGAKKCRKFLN
Experiment: qHTS Fluorescence Polarization (FP) Assay for Inhibitors of MLL CXXC domain - DNA interaction: Texas Red FP; also: nearly all actives have a fitted effect of over 75% in size
Details: MLL CXXC-DNA binding; series mostly up to 345 µM; activity change, negative = inhibition: at the top concentration
Source text: The MLL (Mixed Lineage Luekemia) gene is involved in chromosomal translocation that results in either acute lymphoid leukemia (ALL) or acute myeloid leukemia (AML). Chromasomal translocation of MLL gene is responsible for the fusion of N-terminal MLL to more than 60 different partner genes in frame. Many of the MLL partner genes contain transcription activation domains or function as transcriptional activators. Despite the heterogeneity of fusion partners, the N-terminus of MLL fusion proteins always consists of the N-terminal menin binding motif and the CXXC domain. The MLL-CXXC domain specifically recognizes unmethylated CpG sequences of the HOX-A gene. Disruption of the MLL-CXXC and HOX-A gene interaction leads to down regulation of HOX-A gene expression and may potentially reverse leukemogenesis. We have miniaturized and optimized an in-vitro assay to screen for inhibitors of the MLL-CXXC domain and HOX-A DNA interaction, which could have utility in MLL fusion leukemias.
This is a hit validation assay that tests this hits identified in the primary screen in this secondary screen, using a Texas Red FP as a read-out.
NIH Molecular Libraries Probe Production Network [MLPCN]
NIH Chemical Genomics Center [NCGC]
PI Name: John Bushweller, University of Virgina
The affinity purified MLL-CXXC domain, unlabeled HOX-A9 DNA strand, Texas Red (FLSN) labeled HOX-A9 DNA strand were kindly supplied by the laboratory of Dr. John Bushweller, University of Virginia. All reagents were stored in single use aliquots at -80C.
Assay buffer: 50 mM TRIS-HCl pH 7.5, 50 mM NaCl, 1 mM DTT. Add 0.05% BSA prior to reaction setup.
1.Dispense 1 ul of a 7 uM MLL-CXXC solution prepared in assay buffer into column 1-48.
2.Transfer 23 nl of compounds and unlabeled HOX-A9 per well.
3.Incubate for 5 minutes at ambient.
4.Dispense 1ul of a 50 nM TR-HOX-A9 solution prepared in assay buffer into columns 1-48
5.Centrifuge for 30 seconds at 1000 RPM.
6.Incubate for 30 minutes at ambient.
7.Read using the Envision reader fluorescent polarization protocol.
% is scaled to controls: 0 for no effect and ±100 for the full control effect; potency is read from the fitted curve at half-maximal effect.

Row | SMILES | activity change, negative = inhibition | Potency
1 | COc1ccc(S(=O)(=O)/N=C2\C=C(NS(=O)(=O)c3ccccc3)C(=O)c3ccccc32)cc1 | -22.2% (inactive) | 
2 | COc1cc(/C=C2/C(=O)NN(c3ccc(F)cc3)C2=O)cc([N+](=O)[O-])c1O |  | 126 µM (active)
3 | CCOC(=O)/C(N=Nc1cc(C(=O)O)cc(C(=O)O)c1)=C(\O)CCl |  | 142 µM (active)
4 | COc1ccc(-c2onc3ccc(C(C)=O)cc23)cc1 | -8.07% (inactive) | 
5 | O=C1NN(c2ccccc2)C(=O)/C1=C/c1ccc(-c2cccc(C(=O)O)c2)o1 |  | 126 µM (active)
